Sampled rows, rich in hits. Any-hit rate of the full collection: about 2.8%.
HIF-2a block = inhibitors of HIF-2a; 786-0 RCC cells HIF-2a reporter, luciferase luminescence, overnight; AID 624352; inhibition, % at 18.8 µM; 360,000 tested, 0.72% active;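 active = inhibition of the luminescence signal of 40% or more relative to plate controls, in a single-dose primary screen at 18.75 µM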
Shn3 inh set2 = reduces Shn3 3'UTR luciferase signal in osteoblasts; Clone20 osteoblast Shn3 3'UTR firefly luciferase, 24 h; inhibition, % at 12.5 µM; 360,000 tested, 0.52% active;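 active = mean inhibition of at least 75% with every replicate also reaching 75%; inconclusive = mean inhibition at least 75% but some replicate below; inactive = mean inhibition below 75%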;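 also: 0% = median of neutral control wells and 100% = pilot-screen positive control compound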
Peg3 promoter = Peg3 promoter activity inhibition | 360,000 tested, 1.7% active | HeLa PEG-Prom luciferase reporter, luminescence, overnight | inhibition, % at 20 µM;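 active = inhibition of at least 50% at 20 µM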
MITF TRPM1 inh = reduces MITF-dependent TRPM1 promoter luciferase signal; SK-MEL-5 TRPM1 promoter luciferase, 24 h; inhibition, % at 12.5 µM; AID 488899; 330,000 tested, 0.83% active;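 active = mean inhibition across replicates of 60% or more, whatever share of single replicates reaches that level; inconclusive = some that reach 60%, reason not given; inactive = mean inhibition across replicates below 60%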
PAX8 reporter = PAX8 transcriptional activity inhibition. RMG-I TPO-luciferase reporter, SteadyGlo, 24 h. inhibition, % at 12.6 µM. 360,000 tested, 1.2% active. AID 652154;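 active = mean replicate inhibition at least 60% with every replicate also reaching 60%; inconclusive = only one of the two criteria is met; inactive = mean below 60% and not all replicates reaching 60%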;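 also: luciferase light reporting Pax8 driven TPO promoter activity; plate controls were median of neutral control wells for no effect and mitoxantrone controls for full effect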
EBV LMP1 NFkB = reduces LMP1-driven NF-kappaB luciferase signal; inhibition, % at 12.5 µM; 350,000 tested, 0.69% active; LMP1-induced NF-kappaB luciferase reporter cells, luminescence; in the data active = inhibition above about 41%; inconclusive = no clear call, values can overlap the other calls;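 also: 0% = neutral control wells and 100% = reference inhibitor control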
Mdm2-MdmX confirm = Mdm2/MdmX (human) interaction inhibition, confirmed | shares compounds with HIF-2a block | SaOS-2 split-luciferase Mdm2/MdmX complementation, luminescence | inhibition, % at 8 µM | 740 tested, 99% active | AID 504601;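 active = mean inhibition of the luminescence signal across two replicates at or above 26 percent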
Target sequence (O15151 whole entry, looked up): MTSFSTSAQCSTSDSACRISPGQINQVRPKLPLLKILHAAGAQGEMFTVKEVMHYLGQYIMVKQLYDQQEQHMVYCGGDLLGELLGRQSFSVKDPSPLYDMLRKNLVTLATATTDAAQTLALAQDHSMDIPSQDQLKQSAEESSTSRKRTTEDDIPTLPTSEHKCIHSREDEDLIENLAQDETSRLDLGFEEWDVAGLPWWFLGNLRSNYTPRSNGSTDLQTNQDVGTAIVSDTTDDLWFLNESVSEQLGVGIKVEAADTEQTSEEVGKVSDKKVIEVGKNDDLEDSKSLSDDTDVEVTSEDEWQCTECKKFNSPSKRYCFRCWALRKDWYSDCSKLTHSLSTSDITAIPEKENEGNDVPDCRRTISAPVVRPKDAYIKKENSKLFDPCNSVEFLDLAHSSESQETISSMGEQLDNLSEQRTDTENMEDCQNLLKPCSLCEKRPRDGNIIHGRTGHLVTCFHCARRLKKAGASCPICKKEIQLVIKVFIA
Target sequence (Q00987 whole entry, looked up): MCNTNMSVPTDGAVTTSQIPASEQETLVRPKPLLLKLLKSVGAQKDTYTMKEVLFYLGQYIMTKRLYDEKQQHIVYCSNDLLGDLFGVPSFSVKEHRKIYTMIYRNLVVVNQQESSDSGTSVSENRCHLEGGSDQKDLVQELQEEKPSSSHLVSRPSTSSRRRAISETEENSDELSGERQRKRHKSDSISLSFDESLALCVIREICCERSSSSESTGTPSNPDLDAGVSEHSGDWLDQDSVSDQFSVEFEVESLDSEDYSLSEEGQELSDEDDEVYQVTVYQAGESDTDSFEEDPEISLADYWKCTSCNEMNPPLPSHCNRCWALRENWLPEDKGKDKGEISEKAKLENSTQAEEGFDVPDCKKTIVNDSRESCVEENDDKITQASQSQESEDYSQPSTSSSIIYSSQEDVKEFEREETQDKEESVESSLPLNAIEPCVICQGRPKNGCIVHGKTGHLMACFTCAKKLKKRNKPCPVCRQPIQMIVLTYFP
HIF-2a conf = confirmation of HIF-2a inhibitors. shares compounds with HIF-2a block. 786-0 RCC cells, HIF-2a luciferase reporter luminescence, overnight. inhibition, % at 18.8 µM. 1,800 tested, 56% active. AID 651580;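 active = mean inhibition across four replicates of at least 40 percent at the single tested concentration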
HIF-1a counter = counter-screen for HIF-2a inhibitors: HIF-1a inhibition in MiaPaCa-2 cells; 1,800 tested, 72% active; AID 651589; MiaPaCa-2 HIF-1a luciferase reporter, desferoxamine, overnight; inhibition, % at 18.8 µM; shares compounds with HIF-2a block;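 active = mean inhibition of the reporter signal across four replicates at the single tested dose of 50% or more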
* hit, by the source's call; ? = inconclusive; nt = no result shown.

SMILES	HIF-2a block	Shn3 inh set2	Peg3 promoter	MITF TRPM1 inh	PAX8 reporter	EBV LMP1 NFkB	HIF-2a conf	HIF-1a counter	others
C#CCN(C[C@@H]1[C@@H](OC(=O)NCc2ccco2)[C@@H](OC(=O)NCc2ccco2)Cn2c(=O)ccc(=O)n21)S(=O)(=O)c1ccc(C)cc1	43*	-5	95*	nt	73*	23	44*	107*
CCOC(=O)C1=C(C)N=C2c3ccccc3C(=O)C2C1c1ccc(Cl)cc1 (stereo not given)	-6	-12	20	-5	nt	-4	nt	nt
Cc1cc(N2CCN(c3ccc([N+](=O)[O-])c4cccnc34)CC2)c2ccccc2n1	32	75	106*	76*	nt	3	nt	nt	Mdm2-MdmX confirm=102*
COCCNc1nc(N)c([N+](=O)[O-])c(NC2CCCCC2)n1	-117	13	-11	4	9	-14	nt	nt
O=C1/C(=C/c2ccccc2[N+](=O)[O-])COc2ccccc21	61*	31	106*	85*	61*	?	-104	103*
Cc1onc(-c2ccccc2)c1C(=O)NC(=S)NNC(=O)c1ccccc1O	20	41	17	15	31	40	nt	nt
COc1ccc(-n2nc(C#N)c(Cl)cc2=O)cc1	91*	37	104*	100*	105*	-8	nt	nt	Mdm2-MdmX confirm=103*
CCCNC(=O)N1C[C@H](O)COC[C@@H]2O[C@H](CC(=O)N[C@H]3CCN(Cc4ccccc4)C3)CC[C@H]21	nt	nt	nt	nt	-30	nt	nt	nt
Cc1ccc(S(=O)(=O)Nc2ccc3c(c2)C(=O)N([C@H](C)CO)C[C@H](C)[C@@H](CN(C)C(=O)Nc2ccc(C(F)(F)F)cc2)OCCCC[C@H](C)O3)cc1	nt	nt	nt	nt	41	nt	nt	nt
Cc1c(C(=O)Nc2ccc(-c3nnc4n3CCCCC4)cc2)oc2c1ccc1ccccc12	56*	13	42	24	28	15	-51	106*
COc1ccc(C2=Nn3c(nnc3-c3ccccc3OC)SC2)cc1OC	43*	13	6	25	nt	17	18	11
CCOc1ccc(NC(=O)CSc2ncc(-c3ccc(F)cc3)n2Cc2ccco2)cc1	14	19	11	8	18	0	nt	nt
CN(CCO)c1cc(Sc2nc3ccccc3s2)c2nonc2c1[N+](=O)[O-]	86*	87*	104*	91*	nt	2	89*	73*
COc1ccc(-c2cc(-c3ccccc3)c(C#N)c(S(C)=O)n2)cc1 (stereo not given)	76*	2	114*	70*	76*	11	31	98*
N#CCCN(C(=O)CCl)c1cccc(Cl)c1	14	-15	54*	37	1	45*	nt	nt	Mdm2-MdmX confirm=101*
CC[N+]1(C)CCC(O)(/C=C/c2ccccc2)C(C(=O)/C=C/c2ccccc2)C1 (stereo not given)	90*	99*	97*	66*	67*	-3	46*	103*
O=C(C[C@@H]1C[C@H]2c3cc(NC(=O)C4CCOCC4)ccc3O[C@H]2[C@H](CO)O1)NC1CCCC1	nt	nt	nt	nt	-11	nt	nt	nt
NC(c1csc(Nc2nncc3ccccc23)n1)C1CCCCC1 (stereo not given)	68*	13	113*	nt	-17	nt	-6	106*
C=CS(=O)(=O)N(Cc1ccccc1Br)[C@H](CO)CC(C)C	41*	-14	56*	-12	4	-35	22	27
C[C@@H](NC(=O)c1ncn2c1c(=O)[nH]c1cccnc12)c1ccccc1	11	2	2	nt	-5	-3	nt	nt
CO[C@@H]1CN(C)C(=O)c2ccc(NC(=O)C3CC3)cc2OC[C@@H](C)N(CC2CC2)C[C@@H]1C	nt	nt	nt	nt	16	nt	nt	nt
Cc1nc2cc(-c3cccc(F)c3)nn2c(C)c1CCC(=O)NC(C)c1ccc2c(c1)OCCO2 (stereo not given)	46*	35	-10	7	14	7	72*	42
C[C@@H]1CN([C@H](C)CO)C(=O)Cc2cc(NS(=O)(=O)c3ccccc3)ccc2O[C@@H]1CN(C)C(=O)NC1CCCCC1	nt	nt	nt	nt	-5	nt	nt	nt
CC1C/C(=N\NC(=O)c2ccc([N+](=O)[O-])cc2)CC(C)(C)C1 (stereo not given)	0	-43	10	5	15	-6	nt	nt
COCCCN=C1NN=C(c2cc(C)n(-c3ccccc3F)c2C)CS1	21	39	-2	26	-36	33	nt	nt
SMILES	HIF-2a block	Shn3 inh set2	Peg3 promoter	MITF TRPM1 inh	PAX8 reporter	EBV LMP1 NFkB	HIF-2a conf	HIF-1a counter	others
CCNC(=O)NC(=O)COC(=O)CCCSc1nc2ccccc2s1	60*	-21	-10	1	10	1	86*	60*
CSc1nnc(NC(=O)c2nc(S(=O)(=O)Cc3ccccc3F)ncc2Cl)s1	68*	96*	106*	75*	1	13	24	106*	Mdm2-MdmX confirm=102*
C#CCN(C[C@@H]1[C@@H](OC(=O)NCC2CCCCC2)[C@@H](OC(=O)NCC2CCCCC2)Cn2c(=O)ccc(=O)n21)S(=O)(=O)c1ccc(C)cc1	97*	99*	106*	nt	116*	90*	99*	107*
CC1(C)CC(=O)C2=C(C1)NC1=C(C(=O)c3ccccc31)C2c1ccc(O)cc1 (stereo not given)	44*	17	14	-7	-2	0	20	40
COc1ccc(NC(=O)N2C[C@H](O)COC[C@@H]3O[C@@H](CC(=O)N4CCOCC4)CC[C@H]32)cc1	nt	nt	nt	nt	-2	nt	nt	nt
Cc1nc2cc(-c3ccccc3)nn2c(C)c1CCC(=O)NC(C)c1ccc2c(c1)OCCO2 (stereo not given)	66*	26	-36	19	-1	-15	79*	45
C[C@@H](O)C#Cc1ccc([C@H]2[C@H]3CN(C(=O)c4ccncc4)CCCCN3[C@H]2CO)cc1	nt	nt	nt	nt	16	nt	nt	nt
Cn1nnnc1SCc1ccc(C(=O)Nc2nccs2)cc1	-198	-7	-130	-47	nt	-11	nt	nt
COc1ccc2cc(C#N)c(SCC(=O)N3CC(=O)Nc4ccccc43)nc2c1	-1	9	23	-8	nt	5	nt	nt
COc1ccc(-c2c(-c3ccccc3)c(C(=O)C(=O)NCCCN(C)C)n3ccc4cc(OC)c(OC)cc4c23)cc1OC	88*	19	-13	6	18	-2	6	101*
COc1ccc(OC)c(Nc2nc(N)nc(CSc3nnc(N)s3)n2)c1	5	-30	16	-7	nt	-5	nt	nt
Cc1ccc(CS(=O)(=O)c2ncc(Cl)c(C(=O)Nc3ccc(OC(F)F)cc3)n2)cc1	93*	94*	106*	81*	21	?	nt	nt	Mdm2-MdmX confirm=103*
